Autophagy mod – autophagy modulation, high-content screen. MEF GFP-LC3 puncta imaging; test concentration mostly 10 µM. calls only at 10 µM (by protocol). 190,000 compounds, 0.98% hits;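 active = percentage of spot-positive cells more than 3 SD above its plate mean, without a fluorescence outlier flag or 80% toxicity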
Insulin prom up – MIN6 insulin promoter up-regulation; MIN6 insulin promoter-GFP reporter, high-content imaging; stronger effect = higher value; 190,000 compounds, 0.3% hits; z-score at 5 µM;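 active = z-score above 3 at 5 µM with at least 500 cells counted in the well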
Insulin prom inh – TRM-6 insulin promoter activity inhibition | 130,000 compounds, 0.9% hits | inhibition, % at 2 µM | TRM-6 cells (human fetal islet line), insulin promoter-eGFP reporter, imaging; reporter expression induced with tamoxifen | AID 1273;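 active = inhibition above the mean plus 3 SD, with well images judged a real hit on visual review, cut at about 60% in these data, passing the limit was not always enough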
WT yeast gro inh – growth inhibition of WT yeast, mitochondrial fusion screen; mitochondrial fusion phenotypic screen, WT strain; inhibition, % at 10 µM; 190,000 compounds, 2.1% hits; AID 1362; in the data active = inhibition above about 58%; tested in S. cerevisiae
L major viab – reduces viability of Leishmania major promastigotes. resazurin fluorescence viability. inhibition, % at 10 µM. 200,000 compounds, 9% hits. AID 1063; in the data active = inhibition above about 50%;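 note: promastigotes grown with compound for 44 hours at 28 °C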
A number is an active result; – = inactive; ? = inconclusive; · = no result shown; + = active, no number. Hits are enriched below; roughly 11% of the tested compounds scored in any of these assays.

SMILES	Autophagy mod	Insulin prom up	Insulin prom inh	WT yeast gro inh	L major viab
COc1ccc(OC)c(NC(=O)c2cc3c(Cl)nc4ccccc4c3s2)c1	–	·	–	–	72
CCOC(=O)c1c(CSC(=N)N)n(-c2ccc(Br)cc2)c2cc(Br)c(OC(C)=O)cc12	–	?	–	–	88
COc1cc(/C=N/n2cnnc2)ccc1OCCSc1ccc(C)cc1	–	–	–	–	55
CCCCCCCCNC(=O)/C(C#N)=C/c1ccccc1[N+](=O)[O-]	–	–	·	–	58
O=S(=O)(Nc1ccc2ccccc2n1)c1ccc2c(c1)CCO2	·	–	·	·	·
COc1cc(-c2nc(-c3cccc(C)c3)no2)cc(OC)c1OC	–	·	–	66.2	–
CC(C)CC(=O)Nc1ccc2c(c1)OCO2	+	–	·	–	–
CCCS(=O)(=O)N1CCN(Cc2ccc3c(c2)c2ccccc2n3CC)CC1	–	–	–	–	71
Clc1ccccc1CSc1nncn1NC/C=C/c1ccccc1	–	–	·	–	–
COc1ccccc1NC(=O)N(Cc1cccs1)Cc1cc2cc3c(cc2[nH]c1=O)OCO3	–	–	–	–	–
Clc1ncc(Cn2cccn2)s1	–	–	·	–	–
NC(=O)COc1ccc(/C=N/NS(=O)(=O)c2ccccc2)cc1	–	–	–	–	–
C=CCN(C(=O)c1cccc(S(=O)(=O)N2CCN(C)CC2)c1)c1nc(-c2ccccc2)cs1	–	·	–	59	–
Cc1ccc(N2C(=O)CC(NNc3nc4ccccc4s3)C2=O)cc1C (stereo not given)	–	–	–	–	56
CN(Cc1nccn1C)C(=O)CC1C(=O)NCCN1CC(c1ccccc1)c1ccccc1 (stereo not given)	–	–	·	–	–
COc1ccccc1N(Cc1ccccc1)S(=O)(=O)c1cc(C(=O)O)ccc1Cl	–	–	·	–	–
COc1ccccc1CN(C)CC(=O)Nc1ccccc1-c1ccccc1	–	–	·	–	–
Cc1ccc(NC(=O)Cc2c(O)c3ccccc3[nH]c2=O)c(C)c1	·	–	·	·	·
COc1ccc(-c2nnn(CC(=O)N(CCCN3CCOCC3)C(C(=O)NC3CCCC3)c3ccco3)n2)cc1 (stereo not given)	–	–	·	–	–
CC(NC(=O)COC(=O)/C=C/c1ccco1)c1ccccc1 (stereo not given)	–	–	·	–	–
Nc1cc2c(cc1O)CCCC2	–	–	·	–	–
CC(C)(C)c1ccc(C2C3=C(CCCC3=O)NC3=C2C(=O)c2ccccc23)cc1 (stereo not given)	–	–	·	–	88.2
O=C(NCCC1=CCCCC1)C1CCN(C(=O)Cc2ccccc2)CC1	–	–	·	–	–
C=CCN1C(=O)N/C(=C/c2ccccc2OCC(=O)Nc2ccc(F)cc2)C1=O	–	–	–	–	–
O=C(/C=C/c1ccccc1Cl)c1ccc[nH]1	–	–	–	–	73.7
SMILES	Autophagy mod	Insulin prom up	Insulin prom inh	WT yeast gro inh	L major viab
Cc1ccc(NC(=O)CN(C)C(=S)NC2CC2)cc1	–	–	·	–	–
CCOC(=O)C[N+]1(C)CCN(C(C)=O)CC1	–	–	·	–	–
COc1cc(CNCCN(C)C)c(Br)cc1OC1CCCC1	–	–	·	–	–
Cc1ccc2cc3c(N)c4c(C)ccc(C)c4nc3nc2c1	–	–	·	–	100
COc1ccc(NC(=O)c2cc3c(Cl)nc4ccccc4c3s2)cc1OC	–	·	·	–	–
CC(Sc1nc2c(cc1C#N)CCCCC2)C(=O)O (stereo not given)	–	–	·	–	–
COC(=O)c1c(C)[nH]c(C(=O)C(C)Sc2nnc(-c3cc(OC)c(OC)c(OC)c3)o2)c1C (stereo not given)	·	–	·	–	–
O=C(NCCc1ccccc1)c1ccc(CS(=O)(=O)Cc2ccccc2F)o1	–	–	–	–	–
C(#Cc1ccccc1)C[N+]1(CC#Cc2cccc3ccccc23)CCOCC1	–	–	·	–	100
O=C(C1CC1)N(Cc1nc2ccccc2c(=O)[nH]1)Cc1cccs1	·	–	·	·	·
COc1cc(C(=O)NCCOc2cccc(C)c2)c(Br)c(OC)c1OC	–	–	–	–	–
CC(C)NC(=O)CNc1ccc(C(F)(F)F)cc1[N+](=O)[O-]	–	–	·	–	–
Cn1c(N2CCOCC2)c(/C=N/OC(=O)c2cccnc2Cl)c2ccccc21	–	–	·	–	100
CC(C)/C=N/Nc1nc(-c2ccc(Br)cc2)cs1	–	–	–	–	–
Cc1ccc(-c2nc(CN(C)Cc3cccc4cnccc34)c(C)o2)s1	–	–	·	–	–
CCCCc1ccc(N=N/C(C(=O)Nc2cc(OC)c(NC(C)=O)cc2OC)=C(/C)O)cc1	–	–	–	–	–
Cc1ccccc1N1CCN(C(=S)c2ccccc2)CC1	–	–	–	–	57
CCOC(=O)c1c(C)n(-c2ccc(C)cc2)c2c(CC(C)=O)c(Br)c(OC)c(O)c12	–	–	–	–	–
COc1ccc(C(=O)CSc2n[nH]c(-c3ccncc3)n2)cc1[N+](=O)[O-]	–	–	–	–	56
CCn1c2ccc(/C(C)=N\O)cc2c2cc(/C(C)=N\O)ccc21	–	–	–	–	54
COc1ccc(C2NC(=S)N(c3ccccc3)C(C)=C2C(=O)Nc2ccccc2)cc1 (stereo not given)	–	–	–	–	100.2
Cc1cc(/C=C2/C(=O)N(C)C(=S)N2C)ccc1N1CCCC1	+	·	–	–	–
O=c1cc2c(nn1Cc1ccc(Cl)cc1Cl)-c1ccccc1CC2	–	–	·	76	–
COc1ccc(CNC(=O)c2coc(=O)c3ccccc23)cc1	–	–	–	–	–
Cn1c(SCC(=O)NC(=O)NCc2ccco2)nnc1C(F)(F)F	–	–	–	–	–
SMILES	Autophagy mod	Insulin prom up	Insulin prom inh	WT yeast gro inh	L major viab
O=c1c2ccccc2nc(/C=C/c2cccc([N+](=O)[O-])c2)n1CCCO	–	·	–	·	–
COc1ccc(C(=O)c2c(C)c3ccccc3n2CC(O)CNC(C)C)cc1 (stereo not given)	–	–	–	–	97
COc1ccc(/C=C/C(=O)c2ccc3c(c2)OCCO3)cc1[N+](=O)[O-]	–	–	·	–	–
Cc1cccc(C(=O)Nc2ccc(O)c3c(=O)cc(-c4ccccc4Cl)oc23)c1	+	–	–	–	–
CC(C)N(C(=S)Nc1cccc(C(F)(F)F)c1)C(C)c1ccccn1 (stereo not given)	–	·	–	74	–
O=C(NC(=S)NCCN1CCOCC1)c1ccc(Cl)cc1Cl	–	–	·	–	94.5
CC(C)C(=O)Nc1cccc(-c2cnc3ccccc3n2)c1	–	–	–	–	–
O=C(CNC(=O)c1ccc(S(=O)(=O)N2CCCC2)cc1)N/N=C/c1ccccc1	–	–	–	–	87

Compound activity: PubChem BioAssay, several laboratories
